Measured values: the supplement of paper PMC10849652
Of roughly 8,800 targets only a part is listed; those with a hit were picked by preference. About 0.5% of all pairs of compound and target were hits. Unmarked numbers belong to inactive results.

Legend:
Assay in all cases: log2 fold change, soluble protein after heating vs DMSO (PISA); higher = thermal stabilisation; K562 lysate, 10 uM; active = over 0.2 and 3.5 SD of the protein, either way, in both replicates (recomputed)
vemurafenib = compound: CCCS(=O)(=O)Nc1ccc(F)c(C(=O)c2c[nH]c3ncc(-c4ccc(Cl)cc4)cc23)c1F [vemurafenib]
Summary of the method: (§1)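 Log-two fold change in thermal stability relative to solvent controls is reported from duplicates. For each sample, crude K562 extract from dounce-homogenised pellets in PBS pH 7.4 with 1 mM MgCl2, at 1 mg/mL protein, was treated with 10 μM compound for 30 min. Aliquots heated for 3 min across 48°C-58°C were pooled, brought to 0.5% NP-40 at 4°C and cleared at 21,000xg for 90 min. The supernatant was quantified by TMTpro 16plex LC-MS/MS with channel sums equalised.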

[1] = compound: CCCS(=O)(=O)Nc1ccc(F)c(C(=O)c2c[nH]c3ncc(Cl)cc23)c1F
Summary of the method: as §1

barasertib = compound: CCN(CCCOc1ccc2c(Nc3cc(CC(=O)Nc4cccc(F)c4)[nH]n3)ncnc2c1)CCOP(=O)(O)O [barasertib]
Summary of the method: as §1

[2] = compound: CC[C@@H]1C(=O)N(C)c2cnc(Nc3ccc(C(=O)NC4CCN(C)CC4)cc3OC)nc2N1C1CCCC1
Summary of the method: as §1

volasertib = compound: CC[C@@H]1C(=O)N(C)c2cnc(Nc3ccc(C(=O)N[C@H]4CC[C@H](N5CCN(CC6CC6)CC5)CC4)cc3OC)nc2N1C(C)C [volasertib]
Summary of the method: as §1

[3] = compound: CCn1c(C(=O)N(C2CC2)C2CC2)cc2c3c(ncn3C)c(Nc3cc(C)n(C)n3)nc21
Summary of the method: as §1

[4] = compound: CCn1cc(-c2ccnc3[nH]c(-c4cccc(CN(C)C)c4)cc23)c(-c2ccc(NC(=O)N(C)C)cc2)n1
Summary of the method: as §1

[5] = compound: CN1CCC(CNc2ccc3ncc(-c4cccc(OC(F)(F)F)c4)n3n2)CC1
Summary of the method: as §1

saracatinib = compound: CN1CCN(CCOc2cc(OC3CCOCC3)c3c(Nc4c(Cl)ccc5c4OCO5)ncnc3c2)CC1 [saracatinib]
Summary of the method: as §1

sotrastaurin = compound: CN1CCN(c2nc(C3=C(c4c[nH]c5ccccc45)C(=O)NC3=O)c3ccccc3n2)CC1 [sotrastaurin]
Summary of the method: as §1

Chain of UniProt Q70CQ2 (Q70CQ2 whole entry, looked up): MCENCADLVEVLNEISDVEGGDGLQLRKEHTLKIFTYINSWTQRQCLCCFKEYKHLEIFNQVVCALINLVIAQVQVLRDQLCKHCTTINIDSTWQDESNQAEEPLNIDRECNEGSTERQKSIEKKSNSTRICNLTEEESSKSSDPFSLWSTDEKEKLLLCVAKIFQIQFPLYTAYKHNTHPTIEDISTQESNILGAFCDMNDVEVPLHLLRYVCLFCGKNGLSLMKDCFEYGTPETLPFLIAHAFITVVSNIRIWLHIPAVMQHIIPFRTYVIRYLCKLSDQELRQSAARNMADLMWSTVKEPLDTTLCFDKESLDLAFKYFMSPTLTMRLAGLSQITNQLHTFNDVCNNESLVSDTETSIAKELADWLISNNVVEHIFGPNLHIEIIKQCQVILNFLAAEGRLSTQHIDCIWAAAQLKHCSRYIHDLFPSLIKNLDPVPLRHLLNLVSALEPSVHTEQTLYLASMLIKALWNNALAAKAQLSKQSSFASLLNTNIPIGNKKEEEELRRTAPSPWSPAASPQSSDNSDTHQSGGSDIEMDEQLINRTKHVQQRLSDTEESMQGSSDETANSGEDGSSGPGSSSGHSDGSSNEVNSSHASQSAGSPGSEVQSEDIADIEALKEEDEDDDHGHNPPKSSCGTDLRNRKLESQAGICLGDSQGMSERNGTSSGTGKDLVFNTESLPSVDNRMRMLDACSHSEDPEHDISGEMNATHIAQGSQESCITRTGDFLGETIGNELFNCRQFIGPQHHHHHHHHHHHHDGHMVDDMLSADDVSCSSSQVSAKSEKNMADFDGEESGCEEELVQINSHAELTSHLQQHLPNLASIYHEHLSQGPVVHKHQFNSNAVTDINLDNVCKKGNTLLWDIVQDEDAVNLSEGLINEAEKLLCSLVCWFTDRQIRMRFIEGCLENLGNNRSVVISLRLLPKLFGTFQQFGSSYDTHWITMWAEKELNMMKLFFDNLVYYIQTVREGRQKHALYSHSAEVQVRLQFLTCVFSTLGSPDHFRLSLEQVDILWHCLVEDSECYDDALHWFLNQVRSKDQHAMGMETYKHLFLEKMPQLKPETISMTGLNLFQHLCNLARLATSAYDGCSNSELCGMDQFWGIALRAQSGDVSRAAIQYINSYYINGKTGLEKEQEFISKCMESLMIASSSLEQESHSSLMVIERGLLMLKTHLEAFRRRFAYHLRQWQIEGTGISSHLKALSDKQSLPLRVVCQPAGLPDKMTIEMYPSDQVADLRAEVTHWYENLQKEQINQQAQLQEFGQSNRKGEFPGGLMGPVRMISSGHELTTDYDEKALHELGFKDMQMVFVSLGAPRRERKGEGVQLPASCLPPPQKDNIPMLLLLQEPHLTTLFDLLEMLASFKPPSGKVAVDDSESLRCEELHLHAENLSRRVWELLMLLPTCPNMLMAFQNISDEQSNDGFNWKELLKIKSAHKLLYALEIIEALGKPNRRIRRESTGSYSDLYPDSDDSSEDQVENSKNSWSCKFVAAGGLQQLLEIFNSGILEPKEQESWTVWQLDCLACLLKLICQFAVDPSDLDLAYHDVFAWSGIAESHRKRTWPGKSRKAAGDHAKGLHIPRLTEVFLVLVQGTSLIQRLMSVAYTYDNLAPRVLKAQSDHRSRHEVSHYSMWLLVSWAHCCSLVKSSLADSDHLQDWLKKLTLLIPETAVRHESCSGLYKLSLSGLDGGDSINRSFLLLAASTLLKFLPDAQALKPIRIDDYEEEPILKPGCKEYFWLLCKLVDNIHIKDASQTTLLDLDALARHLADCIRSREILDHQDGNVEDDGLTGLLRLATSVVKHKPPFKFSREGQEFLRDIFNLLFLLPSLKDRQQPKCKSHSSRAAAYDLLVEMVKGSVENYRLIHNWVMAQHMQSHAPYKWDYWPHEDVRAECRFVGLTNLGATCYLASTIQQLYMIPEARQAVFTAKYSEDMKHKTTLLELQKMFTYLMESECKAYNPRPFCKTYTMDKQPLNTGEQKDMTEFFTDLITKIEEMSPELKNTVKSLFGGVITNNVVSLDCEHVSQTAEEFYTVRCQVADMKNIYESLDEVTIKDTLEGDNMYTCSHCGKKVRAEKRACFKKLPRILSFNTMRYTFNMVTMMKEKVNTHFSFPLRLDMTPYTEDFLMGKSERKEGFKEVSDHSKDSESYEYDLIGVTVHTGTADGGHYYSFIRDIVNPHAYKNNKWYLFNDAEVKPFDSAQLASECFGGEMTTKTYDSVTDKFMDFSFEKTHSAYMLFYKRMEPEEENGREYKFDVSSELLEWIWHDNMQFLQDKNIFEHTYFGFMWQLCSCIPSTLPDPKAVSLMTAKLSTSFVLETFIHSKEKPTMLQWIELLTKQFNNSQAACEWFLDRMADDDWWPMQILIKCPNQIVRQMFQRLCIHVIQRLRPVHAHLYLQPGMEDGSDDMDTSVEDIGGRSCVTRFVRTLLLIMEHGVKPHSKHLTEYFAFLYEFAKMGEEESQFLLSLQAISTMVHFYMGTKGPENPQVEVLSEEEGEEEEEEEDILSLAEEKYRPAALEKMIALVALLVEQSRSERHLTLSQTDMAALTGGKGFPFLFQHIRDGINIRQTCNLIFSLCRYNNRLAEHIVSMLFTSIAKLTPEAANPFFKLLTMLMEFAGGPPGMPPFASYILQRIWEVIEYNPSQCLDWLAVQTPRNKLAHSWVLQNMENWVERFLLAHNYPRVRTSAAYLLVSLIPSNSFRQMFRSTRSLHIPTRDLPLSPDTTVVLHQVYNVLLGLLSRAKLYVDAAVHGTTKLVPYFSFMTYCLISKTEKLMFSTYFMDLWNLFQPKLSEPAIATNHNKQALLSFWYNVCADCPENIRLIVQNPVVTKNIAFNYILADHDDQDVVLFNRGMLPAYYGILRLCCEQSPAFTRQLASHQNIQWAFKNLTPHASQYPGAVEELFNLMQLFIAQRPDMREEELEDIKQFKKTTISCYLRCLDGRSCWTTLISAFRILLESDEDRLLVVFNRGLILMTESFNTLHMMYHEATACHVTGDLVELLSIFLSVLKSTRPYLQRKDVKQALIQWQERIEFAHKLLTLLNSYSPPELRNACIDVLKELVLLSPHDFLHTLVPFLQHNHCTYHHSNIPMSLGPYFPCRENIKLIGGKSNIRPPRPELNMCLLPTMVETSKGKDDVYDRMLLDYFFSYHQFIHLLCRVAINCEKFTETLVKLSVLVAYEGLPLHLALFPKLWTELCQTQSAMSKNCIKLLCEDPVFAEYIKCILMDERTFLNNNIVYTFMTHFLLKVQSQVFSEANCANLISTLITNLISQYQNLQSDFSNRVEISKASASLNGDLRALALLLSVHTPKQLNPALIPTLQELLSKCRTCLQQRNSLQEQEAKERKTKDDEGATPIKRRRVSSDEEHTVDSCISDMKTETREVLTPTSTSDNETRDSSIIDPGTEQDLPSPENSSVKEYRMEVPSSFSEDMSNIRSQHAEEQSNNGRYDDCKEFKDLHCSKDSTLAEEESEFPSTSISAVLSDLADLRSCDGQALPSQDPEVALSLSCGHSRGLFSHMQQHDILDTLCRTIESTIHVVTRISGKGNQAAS
Chain of UniProt Q96S55 (Q96S55 whole entry, looked up): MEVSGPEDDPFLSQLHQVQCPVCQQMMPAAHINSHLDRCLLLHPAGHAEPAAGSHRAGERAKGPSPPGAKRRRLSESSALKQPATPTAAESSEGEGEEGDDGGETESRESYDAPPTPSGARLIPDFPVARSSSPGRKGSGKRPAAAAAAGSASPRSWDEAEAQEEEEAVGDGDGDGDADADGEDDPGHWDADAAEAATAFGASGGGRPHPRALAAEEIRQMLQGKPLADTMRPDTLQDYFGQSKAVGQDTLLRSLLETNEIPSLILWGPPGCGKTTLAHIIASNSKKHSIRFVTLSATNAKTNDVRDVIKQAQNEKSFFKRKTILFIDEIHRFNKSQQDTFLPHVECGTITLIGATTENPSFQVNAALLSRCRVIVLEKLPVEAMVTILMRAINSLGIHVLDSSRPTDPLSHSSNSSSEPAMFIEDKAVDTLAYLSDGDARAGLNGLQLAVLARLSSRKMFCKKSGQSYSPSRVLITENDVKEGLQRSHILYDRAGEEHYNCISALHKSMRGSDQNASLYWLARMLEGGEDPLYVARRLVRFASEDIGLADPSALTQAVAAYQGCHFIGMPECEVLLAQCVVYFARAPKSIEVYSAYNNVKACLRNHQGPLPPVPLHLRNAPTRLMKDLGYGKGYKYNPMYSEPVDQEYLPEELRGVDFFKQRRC
Chain of UniProt Q9P253 (Q9P253 whole entry, looked up): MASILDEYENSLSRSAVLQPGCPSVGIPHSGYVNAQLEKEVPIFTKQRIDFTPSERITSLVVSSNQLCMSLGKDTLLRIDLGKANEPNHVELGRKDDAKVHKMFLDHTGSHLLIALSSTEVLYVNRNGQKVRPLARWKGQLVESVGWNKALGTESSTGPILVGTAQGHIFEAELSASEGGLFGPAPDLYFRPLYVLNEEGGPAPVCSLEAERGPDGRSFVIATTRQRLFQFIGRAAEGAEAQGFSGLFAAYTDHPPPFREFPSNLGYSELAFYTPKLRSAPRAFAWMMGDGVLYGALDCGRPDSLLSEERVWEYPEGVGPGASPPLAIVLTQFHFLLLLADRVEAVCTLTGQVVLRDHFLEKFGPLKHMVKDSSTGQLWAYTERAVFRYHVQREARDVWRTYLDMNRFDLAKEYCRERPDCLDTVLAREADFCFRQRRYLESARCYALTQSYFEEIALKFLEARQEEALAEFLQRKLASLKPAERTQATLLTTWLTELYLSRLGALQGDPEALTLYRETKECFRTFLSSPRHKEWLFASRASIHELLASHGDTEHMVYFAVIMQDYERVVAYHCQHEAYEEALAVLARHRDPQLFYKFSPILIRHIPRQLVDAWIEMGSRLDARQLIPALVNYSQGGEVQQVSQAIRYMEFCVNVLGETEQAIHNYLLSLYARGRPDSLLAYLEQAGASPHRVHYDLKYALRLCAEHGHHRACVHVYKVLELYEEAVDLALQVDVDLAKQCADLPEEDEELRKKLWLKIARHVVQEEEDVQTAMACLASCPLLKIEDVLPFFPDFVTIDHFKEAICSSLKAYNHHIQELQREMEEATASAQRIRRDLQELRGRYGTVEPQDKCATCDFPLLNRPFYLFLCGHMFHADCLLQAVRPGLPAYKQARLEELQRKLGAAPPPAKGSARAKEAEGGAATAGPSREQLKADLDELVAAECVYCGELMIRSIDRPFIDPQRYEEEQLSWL

Row | Target | log2 fold change (vemurafenib) | log2 fold change [1] | log2 fold change (barasertib) | log2 fold change [2] | log2 fold change (volasertib) | log2 fold change [3] | log2 fold change [4] | log2 fold change [5] | log2 fold change (saracatinib) | log2 fold change (sotrastaurin)
1 | ZMAT2 (UniProt Q96NC0) | -0.015 | 0 | -0.041 | 0.062 | 0.039 | -0.026 | -0.034 | 0.087 | 0.017 | -0.036
2 | XPO6 (UniProt Q96QU8) | 0.033 | 0.013 | 0.062 | -0.03 | -0.058 | -0.049 | 0.448 | 0.071 | -0.007 | 0
3 | WDR41 (UniProt Q9HAD4) | -0.018 | 0.036 | -0.07 | 0.089 | 0.005 | 0.053 | -0.032 | 0.053 | 0.017 | 0.043
4 | ZNF451 (UniProt Q9Y4E5) | -0.013 | 0.02 | 0.019 | 0.066 | -0.063 | -0.022 | -0.047 | -0.048 | 0.039 | 0.002
5 | VPS33A (UniProt Q96AX1) | -0.012 | 0.022 | 0.037 | 0.018 | -0.042 | 0.018 | -0.041 | -0.033 | -0.001 | 0.03
6 | VCPIP1 (UniProt Q96JH7) | 0.008 | -0.04 | 0.051 | -0.006 | -0.047 | 0.011 | -0.12 | 0.049 | -0.03 | 0.035
7 | UQCRC2 (UniProt P22695) | -0.016 | 0.01 | -0.018 | 0.026 | 0.01 | -0.015 | 0.034 | -0.003 | 0.002 | -0.02
8 | UTP18 (UniProt Q9Y5J1) | -0.011 | 0.067 | -0.036 | 0.057 | -0.069 | 0.024 | -0.004 | -0.042 | 0.031 | 0.012
9 | USP34 (UniProt Q70CQ2) | 0.006 | 0.039 | 0.048 | -0.054 | -0.052 | 0.014 | 0.027 | -0.079 | 0.026 | -0.008
10 | VAV1 (UniProt P15498) | 0.032 | -0.017 | 0.022 | -0.041 | -0.002 | -0.041 | -0.114 | 0.035 | -0.011 | -0.021
11 | VRK2 (UniProt Q86Y07) | 0.113 | 0.148 | 0.048 | -0.032 | -0.008 | 0.01 | -0.104 | 0.182 | -0.022 | 0.151
12 | USP9X (UniProt Q93008) | -0.013 | 0.014 | 0.038 | -0.065 | -0.053 | 0.033 | -0.042 | -0.036 | 0.03 | 0.007
13 | YRDC (UniProt Q86U90) | 0.03 | 0.093 | 0.019 | 0.04 | -0.005 | -0.045 | -0.019 | 0.089 | -0.043 | -0.002
14 | VPS37B (UniProt Q9H9H4) | -0.001 | 0.003 | -0.012 | 0.047 | -0.011 | 0.005 | -0.018 | 0.04 | 0.048 | 0.01
15 | ZFPM1 (UniProt Q8IX07) | 0.088 | 0.007 | 0.031 | -0.017 | 0.02 | -0.042 | -0.001 | -0.021 | 0.014 | -0.009
16 | WDR91 (UniProt A4D1P6) | -0.096 | 0.028 | 0.046 | -0.043 | -0.023 | 0.055 | -0.01 | 0.041 | 0.067 | 0.019
17 | YME1L1 (UniProt Q96TA2) | 0.01 | 0.011 | 0.036 | -0.008 | -0.02 | 0.035 | 0.181 | -0.088 | 0.037 | 0.055
18 | UQCC2 (UniProt Q9BRT2) | -0.074 | 0.005 | -0.039 | -0.013 | 0.039 | -0.039 | 0.287 (active) | -0.086 | -0.04 | -0.083
19 | WRNIP1 (UniProt Q96S55) | 0.036 | 0.042 | 0.064 | -0.114 | -0.128 | 0.014 | -0.026 | 0.03 | -0.006 | 0.042
20 | YES1 (UniProt P07947) | 0.068 | 0.088 | 0.334 | -0.086 | -0.205 | -0.106 | -0.146 | -0.007 | 0.331 | -0.084
21 | WDR77 (UniProt Q9BQA1) | -0.095 | -0.012 | -0.045 | -0.029 | 0.004 | 0.022 | -0.004 | 0.011 | -0.032 | 0.001
22 | VPS18 (UniProt Q9P253) | 0.037 | 0.014 | 0 | 0 | -0.083 | 0.046 | -0.048 | -0.04 | -0.012 | 0.02
23 | ZMYND8 isoform 19 (UniProt Q9ULU4) | 0.061 | 0.071 | 0.012 | 0.016 | -0.025 | -0.015 | -0.127 | 0.037 | -0.01 | 0.019
24 | ZMYM1 (UniProt Q5SVZ6) | 0.011 | -0.017 | 0.05 | -0.033 | -0.124 | 0.017 | -0.272 (active) | 0.127 | 0.013 | 0.05
25 | USP8 (UniProt P40818) | 0 | 0.015 | 0.001 | -0.008 | -0.05 | 0.033 | -0.002 | -0.063 | -0.006 | -0.021
26 | ZMYM2 (UniProt Q9UBW7) | 0.004 | 0.101 | -0.016 | -0.034 | -0.253 | -0.119 | 0.025 | -0.196 | 0.018 | -0.008
27 | XPNPEP1 isoform 3 (UniProt Q9NQW7) | 0.001 | 0.015 | 0.008 | -0.044 | -0.054 | 0.014 | -0.022 | 0.019 | -0.001 | -0.016
28 | YDJC (UniProt A8MPS7) | -0.022 | 0.006 | 0.017 | 0.01 | -0.038 | -0.063 | 0.012 | 0.055 | 0.024 | 0.008
29 | VAV3 isoform 4 (UniProt Q9UKW4) | 0.059 | -0.004 | 0.049 | -0.001 | -0.017 | -0.291 | -0.512 | 0.177 | -0.15 | 0.001
30 | ZC3HC1 (UniProt Q86WB0) | -0.006 | 0.027 | -0.029 | -0.036 | 0.015 | 0.008 | 0.253 (active) | -0.075 | -0.03 | -0.022
